Results reported in PubChem BioAssay (Tox21).
Inconclusive results are not listed. Calls of active or inactive are those of the source. Unless noted, calls come from the whole dose curve; as a rule, active = well fitted curve in the direction sought with a large enough effect in the repeat runs; inconclusive = weak or mixed curves; inactive = no such curve, though single readings can be large; an effect the other way counts as inactive or inconclusive.

Assays:
[1] = qHTS assay to identify small molecule HDAC inhibitors (AID 1259364); note: top concentration of the series differs between compounds; nearly all actives have a fitted effect of over 45% in size
Procedure, shortened: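 Luminescence read after 30 min room-temperature HDAC-Glo incubation measures cellular class I/II HDAC activity. Compounds were applied for 2 hr at 37 C to HCT-116 wild-type cells seeded the day before.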

[2] = qHTS assay to identify small molecule HDAC inhibitors - cell viability counter screen (AID 1259365); note: series mostly up to about 92 µM; nearly all actives have a fitted effect of over 50% in size
Procedure, shortened: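 HCT-116 (wild type), 1,500 cells/well, overnight 37C/5% CO2; compound in DMSO 2hr; CellTiter-Glo 30min RT; luminescence read.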

[3] = qHTS assay to identify small molecule agonists of the sonic hedgehog signaling (Shh) pathway - cell viability counter screen (AID 1259366); note: nearly all actives have a fitted effect of over 50% in size; note: potency is the fitted concentration of half-maximal effect
Procedure, shortened: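 CellTiter-Fluor fluorescence read-out, 1 hr at 37C, added after 23hr compound exposure. Cells: 3T3 Gli1-Luc, an NIH/3T3 clone with stably integrated Gli1-Luc reporter, plated 4hr before compound.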

[4] = qHTS assay to identify small molecule agonists of the sonic hedgehog signaling (Shh) pathway (AID 1259368; calls by dose curve;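 note: NIH/3T3-derived 3T3Gli1-Luc cells carrying a stable Gli1-driven firefly luciferase reporter; series mostly up to about 92 µM; nearly all actives have a fitted effect of over 15% in size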)
Procedure, shortened: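 Luminescence was read after 30 min at room temperature with luciferase reagent. Before that, 3T3Gli1-Luc cells (NIH/3T3 clone, stable Gli1-Luc reporter; 2,000/well) were exposed to compounds for 24 hr at 37C, 5% CO2, compounds being added 4 hr post-plating.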

[5] = target: Estrogen receptor beta (Homo sapiens) (UniProt Q92731); test: qHTS assay to identify small molecule agonists of the estrogen receptor beta (ER-beta) signaling pathway (AID 1259377; active = well fitted activation curve with a large enough effect in the signal ratio in the repeat runs, not every such curve was filed as active; the % refers to the signal ratio)
Procedure, shortened: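 Beta-lactamase reporter readout: fluorescence of LiveBLAzer B/G FRET substrate after 2 h at room temperature, following 16 h compound treatment of ER-beta-UAS-bla HEK293T cells at 37C in 2% charcoal-stripped FBS medium.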

[6] = qHTS assay to identify small molecule agonists of the androgen receptor (AR) signaling pathway in the presence of an antagonist - cell viability counter screen (AID 1259379); note: nearly all actives have a fitted effect of over 25% in size; note: potency is the fitted concentration of half-maximal effect;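 for activity change, negative = cytotoxicity: MDA-kb2 human breast cancer cells carrying an MMTV luciferase reporter; series mostly up to about 92 µM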
Procedure, shortened: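 Cytotoxicity counter-screen run in the same wells as the nilutamide-challenged (3.0 µM final) AR agonist assay in MDA-kb2 cells. Compounds tested at 15 concentrations for 16 h, 37 °C without CO2; CellTiter-Fluor fluorescence read.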

[7] = qHTS assay to identify small molecule agonists of the estrogen receptor beta (ER-beta) signaling pathway - cell viability counter screen (AID 1259380); note: nearly all actives have a fitted effect of over 30% in size; note: potency is the fitted concentration of half-maximal effect
Procedure, shortened: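 Cell viability counter screen: CellTiter-Glo luminescence (30 min, room temperature) measured in the same wells as the beta-lactamase readout, after 16 hr compound exposure at 37C of ER-beta-bla HEK293T cells in 2% charcoal-stripped FBS medium.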

[8] = target: Estrogen receptor (Homo sapiens) (UniProt P03372); test: qHTS assay to identify small molecule agonists of the estrogen receptor alpha (ER-alpha) signaling pathway in the presence of an antagonist (AID 1259383; calls by dose curve; note: top concentration of the series differs between compounds; nearly all actives have a fitted effect of over 15% in size)
Procedure, shortened: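 Agonist-mode confirmation run in the presence of 10.0nM (final) ICI-182,780 antagonist. The reporter was ERE-driven luciferase in VM7Luc4E2 cells, grown in charcoal-stripped serum. Cells were exposed to 15-concentration compound series for 22hr, then ONE-Glo luminescence was read.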

[9] = qHTS assay to identify small molecule antagonists of the estrogen receptor alpha (ER-alpha) signaling pathway using the BG1 cell line in the presence of 0.1 nM 17-beta-estradiol - cell viability counter screen (AID 1259241); note: nearly all actives have a fitted effect of over 40% in size
Procedure, shortened: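 Live-cell protease activity (CellTiter-Fluor fluorescence, 30 min) was read in the same wells after VM7Luc4E2 cells had been exposed to compounds with 0.1 nM 17beta-estradiol for 22 hr at 37C.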

[10] = qHTS assay to identify small molecule antagonists of the androgen receptor (AR) signaling pathway using the MDA cell line in the presence of 0.5 nM R1881 - cell viability counter screen (AID 1259242); note: nearly all actives have a fitted effect of over 45% in size
Procedure, shortened: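 Live-cell protease activity was measured by CellTiter-Fluor fluorescence after 30 min. Before that, MDA-kb2 MMTV-luciferase cells had 16 hr at 37C without CO2, exposed to test compounds and 0.5 nM R1881 final.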

[11] = target: Estrogen receptor (Homo sapiens) (UniProt P03372); test: qHTS assay to identify small molecule antagonists of the estrogen receptor alpha (ER-alpha) signaling pathway using the BG1 cell line in the presence of 0.1 nM 17-beta-estradiol (AID 1259244); note: nearly all actives have a fitted effect of over 50% in size
Procedure, shortened: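 Luciferase luminescence (ONE-Glo, 30 min at room temperature) was read after 22 hr at 37C exposure to compounds plus 17beta-estradiol at 0.1 nM final. Cells were VM7Luc4E2 with endogenous ER-alpha and an ERE-driven luciferase, pre-cultured 5 days in hormone-depleted medium.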

[12] = qHTS assay to identify small molecule antagonists of the sonic hedgehog signaling (Shh) pathway - cell viability counter screen (AID 1259367); note: nearly all actives have a fitted effect of over 55% in size
Procedure, shortened: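 Fluorescence read-out (CellTiter-Fluor, 1 hr at 37C) taken after 23 hr compound treatment of 3T3 Gli1-Luc cells stimulated with conditioned medium. Cells were seeded at 2,000 per well and pre-incubated 4 hr.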

[13] = qHTS assay to identify small molecule antagonists of the sonic hedgehog signaling (Shh) pathway (AID 1259369; calls by dose curve; note: nearly all actives have a fitted effect of over 45% in size)
Procedure, shortened: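 Antagonist mode: compound added to 3T3 Gli1-Luc cells followed by conditioned-medium stimulation, 24 h at 37 C, 5% CO2. Inhibition taken as loss of Gli1-driven luciferase luminescence.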

[14] = target: Estrogen receptor beta (Homo sapiens) (UniProt Q92731); test: qHTS assay to identify small molecule antagonists of the estrogen receptor beta (ER-beta) signaling pathway (AID 1259378; active = well fitted inhibition curve with a large enough effect in the signal ratio in the repeat runs, not every such curve was filed as active; the % refers to the signal ratio)
Procedure, shortened: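 ER-beta-UAS-bla HEK293T cells in 2% charcoal-stripped FBS medium treated with compound plus 1nM final 17-beta-estradiol for 16 hr at 37C. Beta-lactamase reporter read by FRET substrate fluorescence after 2 hours at room temperature.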

[15] = qHTS assay to identify small molecule antagonists of the estrogen receptor beta (ER-beta) signaling pathway - cell viability counter screen (AID 1259382); note: series mostly up to about 92 µM; nearly all actives have a fitted effect of over 55% in size
Procedure, shortened: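 Cytotoxicity was measured in the same wells by CellTiter-Glo luminescence after 30 min at room temperature. Cells were ER-beta-bla HEK293T in charcoal-stripped serum, given compound together with 1 nM E2 and incubated 16 h at 37C.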

[16] = qHTS assay to identify small molecule agonists or antagonists of the thyroid stimulating hormone receptor (TSHR) signaling pathway - wild type cell line counter screen (AID 1259384; calls by dose curve)
Procedure, shortened: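 Wild-type Hek293 cells, 800/well, 18 h at 37C, then compound with Ro20-1724 for 30 min RT. cAMP by HTRF (cAMP-d2/anti-cAMP cryptate), 1 h RT, fluorescence read. 15 concentrations, triplicates.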

[17] = qHTS assay to identify small molecule phospholipidosis (PLD) inducers (AID 1259344; active = well fitted curve in the direction sought with a large enough effect; an effect the other way counts as inactive or inconclusive)
Procedure, shortened: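 Read-out is LipidTOX Red fluorescence (ex 595/em 615) imaged in HepG2 cells after 24 h compound exposure at 37 C, with Hoechst nuclear counterstain (ex 352/em 461) allowing per-cell normalisation.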
% is set by controls: 0 for no effect and ±100 for the full control effect.

Estrogen receptor (Homo sapiens), sequence (P03372 whole entry, looked up): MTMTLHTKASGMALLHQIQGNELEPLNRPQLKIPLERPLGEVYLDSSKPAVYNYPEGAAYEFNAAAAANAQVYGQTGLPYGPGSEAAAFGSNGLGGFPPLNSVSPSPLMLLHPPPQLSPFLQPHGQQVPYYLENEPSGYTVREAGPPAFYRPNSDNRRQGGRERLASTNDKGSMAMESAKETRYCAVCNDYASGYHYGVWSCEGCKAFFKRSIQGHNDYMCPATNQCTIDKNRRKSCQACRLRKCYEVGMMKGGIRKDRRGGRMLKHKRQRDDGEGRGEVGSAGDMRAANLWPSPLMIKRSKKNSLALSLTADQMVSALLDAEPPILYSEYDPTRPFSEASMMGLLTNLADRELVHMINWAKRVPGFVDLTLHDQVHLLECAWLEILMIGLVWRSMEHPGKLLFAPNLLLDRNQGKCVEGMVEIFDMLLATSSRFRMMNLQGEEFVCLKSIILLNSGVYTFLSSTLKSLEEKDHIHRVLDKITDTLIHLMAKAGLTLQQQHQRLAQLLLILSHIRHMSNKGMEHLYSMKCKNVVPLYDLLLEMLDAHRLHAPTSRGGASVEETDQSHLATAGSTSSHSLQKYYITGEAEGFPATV
Estrogen receptor beta (Homo sapiens), sequence (Q92731 whole entry, looked up): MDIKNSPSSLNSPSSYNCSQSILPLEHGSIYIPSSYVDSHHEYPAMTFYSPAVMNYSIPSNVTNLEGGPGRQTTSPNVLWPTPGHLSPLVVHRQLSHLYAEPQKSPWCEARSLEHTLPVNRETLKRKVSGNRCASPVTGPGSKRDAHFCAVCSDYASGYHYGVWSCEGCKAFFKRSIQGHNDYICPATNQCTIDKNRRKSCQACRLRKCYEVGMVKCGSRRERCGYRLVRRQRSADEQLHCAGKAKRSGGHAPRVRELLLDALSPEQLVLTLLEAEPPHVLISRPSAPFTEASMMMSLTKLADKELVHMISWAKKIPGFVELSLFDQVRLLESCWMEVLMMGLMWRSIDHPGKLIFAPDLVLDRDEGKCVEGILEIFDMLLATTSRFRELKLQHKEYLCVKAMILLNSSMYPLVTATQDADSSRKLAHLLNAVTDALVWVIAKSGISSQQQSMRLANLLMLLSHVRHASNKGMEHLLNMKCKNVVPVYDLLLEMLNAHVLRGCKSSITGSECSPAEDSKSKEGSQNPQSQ

CN(C)C(=O)C(CCN1CCC(O)(c2ccc(Cl)cc2)CC1)(c1ccccc1)c1ccccc1
inactive: Potency [1] | outcome [2] | Potency [4] | outcome [5] | Potency [8]
active: Potency [3] 16.8 µM | Potency [6] 29.8 µM | Potency [7] 26.6 µM

CCO[Si](C)(OCC)OCC
inactive: outcome [9] | outcome [10] | outcome [11] | Potency [1] | outcome [2] | Potency [3] | outcome [12] | Potency [4] | Potency [13] | outcome [5] | Potency [14] | Potency [6] | Potency [7] | Potency [15] | Potency [8] | outcome [16]

CCCCC=O
inactive: outcome [9] | outcome [10] | Potency [1] | outcome [2] | Potency [3] | outcome [12] | Potency [4] | Potency [13] | Potency [6] | Potency [7] | Potency [15] | outcome [16]

Fc1ccccc1-c1ccccc1
inactive: outcome [9] | outcome [10] | outcome [11] | Potency [1] | outcome [2] | Potency [3] | outcome [12] | Potency [4] | Potency [13] | outcome [5] | Potency [6] | Potency [7] | Potency [15] | Potency [8] | outcome [16]

CC(C)(O)c1ccccc1
inactive: outcome [9] | outcome [10] | outcome [11] | Potency [1] | outcome [2] | Potency [3] | outcome [12] | Potency [4] | Potency [13] | outcome [5] | Potency [14] | Potency [6] | Potency [7] | Potency [15] | Potency [8]

O=C(O)c1ccccc1S
inactive: outcome [9] | outcome [10] | outcome [11] | Potency [17] | Potency [1] | outcome [2] | Potency [3] | outcome [12] | Potency [4] | Potency [13] | Potency [14] | Potency [6] | Potency [7] | Potency [15] | Potency [8] | outcome [16]

NC(=O)c1c(Cl)cccc1Cl
inactive: outcome [9] | outcome [10] | outcome [11] | Potency [1] | outcome [2] | Potency [3] | outcome [12] | Potency [4] | Potency [13] | Potency [6] | Potency [7] | Potency [15] | Potency [8] | outcome [16]

FC(F)(F)C(F)(F)C(F)(F)C(F)(F)C(F)(F)C(F)(F)C(F)(F)C(F)(F)C(F)(F)C(F)(F)F
inactive: activity change, negative = cytotoxicity [9] -0.635% [at 8.39 µM] | viability change, negative = cytotoxic [10] -3% [at 8.39 µM] | activity change, negative = inhibition [1] -3.49% [at 8.39 µM] | viability change, negative = cytotoxic [3] 2.95% [at 8.39 µM] | viability change, negative = cytotoxic [12] 4.53% [at 8.39 µM] | activity change [4] -0.701% [at 8.39 µM, active compounds read high] | activity change, negative = inhibition [13] -15.5% [at 8.39 µM] | activation [5] -4.79% [at 8.39 µM] | activity change, negative = cytotoxicity [6] 1.46% [at 8.39 µM] | activity change, negative = cytotoxicity [7] -0.929% [at 8.39 µM] | activity change, negative = cytotoxicity [15] -4.55% [at 8.39 µM] | cAMP activity change [16] 1.74% [at 8.39 µM]

CCCCc1ccc(N)cc1
inactive: outcome [9] | outcome [10] | outcome [11] | Potency [1] | outcome [2] | Potency [3] | outcome [12] | Potency [4] | outcome [5] | Potency [14] | Potency [6] | Potency [7] | Potency [15] | Potency [8] | outcome [16]

CCCCCCCCCCCCCCC
inactive: outcome [9] | outcome [10] | Potency [1] | Potency [3] | outcome [12] | Potency [4] | outcome [5] | Potency [6] | Potency [15] | outcome [16]

NC(=O)c1ncn([C@@H]2O[C@H](CO)[C@@H](O)[C@H]2O)c1O
inactive: outcome [9] | outcome [10] | outcome [11] | Potency [17] | Potency [1] | outcome [2] | Potency [3] | outcome [12] | Potency [4] | outcome [5] | Potency [14] | Potency [6] | Potency [7] | Potency [15] | Potency [8] | outcome [16]

CC(C)(C)C(=O)/C=C/c1ccc(Cl)cc1
inactive: outcome [9] | outcome [10] | outcome [11] | Potency [1] | outcome [2] | Potency [3] | outcome [12] | Potency [4] | outcome [5] | Potency [14] | Potency [6] | Potency [15] | Potency [8] | outcome [16]

C#CC(O)CCCCC (centres undefined)
inactive: outcome [9] | outcome [10] | Potency [1] | Potency [3] | outcome [12] | Potency [4] | Potency [13] | Potency [6] | Potency [7] | Potency [15] | outcome [16]

C#CC(C)(O)CC(C)C (centres undefined)
inactive: outcome [9] | outcome [10] | Potency [1] | outcome [2] | Potency [3] | outcome [12] | Potency [4] | Potency [13] | outcome [5] | Potency [14] | Potency [6] | Potency [7] | Potency [15] | outcome [16]

CCCCCCCCC=O
inactive: outcome [9] | outcome [10] | Potency [1] | Potency [3] | outcome [12] | Potency [4] | outcome [5] | Potency [14] | Potency [6] | Potency [7] | Potency [15] | outcome [16]

C=C(C)C(=O)OCCC(C)OC(=O)C(=C)C (centres undefined)
inactive: outcome [9] | outcome [10] | outcome [11] | Potency [1] | outcome [2] | Potency [3] | outcome [12] | Potency [4] | Potency [13] | Potency [6] | Potency [7] | Potency [15] | Potency [8] | outcome [16]
